A selection: hits, their analogues and other compounds. The true share with any hit is near 9.2%.
NPC1 promoter act – NPC1 promoter activation | Huh7 NPC1 promoter luciferase reporter, 24 h | Potency, µM (top dose mostly 9.22 µM), for the others: at the highest dose activation, hits mostly activators | 320,000 tested, 2.4% active; also: % of control where 0% means no effect; nearly all actives have a fitted effect of over 60% in size
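Quantitative HTS used a cell-based reporter: Huh7 cells stably bearing the NPC1 promoter upstream of luciferase were treated with compounds for 24 h, and promoter activation was read as luminescence.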
ELG1 genotoxic – inducers of genotoxicity in HEK293T ELG1-luciferase cells | HEK293T ELG1-luciferase reporter, luminescence, 16 h | Potency, µM (series often up to 46 µM), for inactives: top-dose activity change, positive = activation, hits mostly activators | 330,000 tested, 1.3% active | AID 504466; also: % of control where 0% means no effect; nearly all actives have a fitted effect of over 60% in size
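Screening used a luciferase reporter fused to human ELG1 in HEK293T cells. Luminescence was read on a CCD plate imager after 16 hr exposure and 30 min ONE-Glo incubation.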
FLuc counter – counter-screen for miR-21 project: firefly luciferase inhibitors or activators. purified FLuc, Km substrates, luminescence inhibition. P08659. Potency, µM (titrated, usually from 57.5 µM), for the others: at the top dose activity change, negative = inhibition, hits mostly inhibitors. 360,000 tested, 6.9% active;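 also: plate controls were vehicle for no effect and reference inhibitor for full effect; nearly all actives have a fitted effect of over 55% in size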
Target sequence (P08659 whole entry, looked up): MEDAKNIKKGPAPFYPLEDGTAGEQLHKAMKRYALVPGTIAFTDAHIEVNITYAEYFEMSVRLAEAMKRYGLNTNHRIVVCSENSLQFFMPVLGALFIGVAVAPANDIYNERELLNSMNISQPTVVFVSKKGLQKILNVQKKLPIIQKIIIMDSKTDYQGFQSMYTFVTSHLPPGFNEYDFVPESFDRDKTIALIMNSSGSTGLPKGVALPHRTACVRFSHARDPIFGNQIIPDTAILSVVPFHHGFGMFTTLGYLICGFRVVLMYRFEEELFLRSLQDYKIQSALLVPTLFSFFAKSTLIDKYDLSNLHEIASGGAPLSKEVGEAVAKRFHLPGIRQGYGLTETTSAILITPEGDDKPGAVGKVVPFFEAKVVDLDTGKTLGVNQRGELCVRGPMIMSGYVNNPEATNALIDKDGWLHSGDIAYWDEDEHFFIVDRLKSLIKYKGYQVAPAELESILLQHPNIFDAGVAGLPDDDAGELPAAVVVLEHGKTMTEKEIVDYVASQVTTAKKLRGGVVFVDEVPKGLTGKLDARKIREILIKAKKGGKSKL
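Purified P. pyralis luciferase (10nM final) with 10uM D-luciferin and 10uM ATP (Km levels) in 50mM Tris acetate pH 7.5, 10mM Mg acetate, 0.01% Tween-20, 0.05% BSA; qHTS 6-point titration, ~60 µM downward; luminescence read.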
SMN2 splice up – enhancers of SMN2 splice variant expression. HEK293 SMN2-luciferase splicing reporter, luminescence, 30-36 h. Potency, µM (doses to about 46.1 µM), inactives show at the highest dose activity change, positive = activation, actives largely listed as activators. 210,000 tested, 2.8% active. AID 1458; also: % of control where 0% means no effect; nearly all actives have a fitted effect of over 55% in size
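HEK293 cells carry an SMN2 minigene-luciferase reporter in which exon 7 inclusion puts luciferase in frame. Cells were seeded at 2000 cells/well, attached for 10-12 hours, then exposed to compounds for 30-36 hours at 37C before ONE-Glo luminescence.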
Rab9 prom act – activators of Rab9 promoter | 320,000 tested, 2.8% active | Huh7 Rab9 promoter-luciferase reporter, luminescence, 24 h | AID 485297 | Potency, µM (highest dose often 9.22 µM), inactives show at the highest dose activation, negative = inhibition, most hits filed as activators; also: % of control where 0% means no effect; nearly all actives have a fitted effect of over 60% in size
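Luminescence read-out: Huh7 cells stably expressing Rab9-luciferase, treated 24 h with compound at 37 °C, then lysed with luciferase reagent for 10 min at ambient before reading.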
ELG1 DNA repair – ELG1-dependent DNA repair inhibition; Potency, µM (series often up to 46.1 µM), for the others: at the highest dose activity change, negative = inhibition, actives largely listed as inhibitors; AID 504467; HEK293T ELG1-luciferase reporter, luminescence, 16 h; DNA damage induced by 5-fluorouridine; 330,000 tested, 2.3% active; also: % is scaled to controls: 0 for no effect and ±100 for the full control effect; nearly all actives have a fitted effect of over 55% in size
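Quantitative HTS, concentration-response format. 2,000 cells/well co-treated with 5-fluorouridine and compound, 16 hr in 5% CO2 at 37 °C; ONE-Glo luminescence read after 30 min.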
* hit, by the source's call; ? = inconclusive; . = not tested or not shown. Calls follow the shape of the dose curve; as a rule, active = well fitted curve in the direction sought with a large enough effect; inconclusive = small, poorly fitted or top-dose-only effect, or another doubt; inactive = no such curve, though single readings can be large; an effect the other way counts as inactive or inconclusive. Potency is read from the fitted curve at half-maximal effect.

SMILES | NPC1 promoter act | ELG1 genotoxic | FLuc counter | SMN2 splice up | Rab9 prom act | ELG1 DNA repair
O=C(c1ccco1)N1N=C(c2ccc3nccnc3c2)CC1c1ccccc1 (centres undefined) | -8% | 6% | 17µM* | 0% | 17% | -8%
Cc1ccc(CN(Cc2ccco2)C(=O)c2ccc(Cl)cc2)o1 | . | . | -17% | -1% | . | .
COc1cccc(OC)c1OCCCNC1CCCC1 | 1% | 0% | 0% | . | -4% | -5%
Cc1ccc2[nH]cc(C(=O)NCc3cccs3)c(=O)c2c1 | -7% | -3% | -13% | -24% | -2% | ?
COc1cc(OC)cc(C(=O)O/N=C(\N)c2ccccn2)c1 | 0.89µM* | ? | 6.7µM* | . | 0.63µM* | ?
COc1ccc(C(=O)Nc2ccc3ccccc3c2)cc1 | 0.089µM* | 0.46µM* | 0.19µM* | . | ? | ?
Cc1oc2c(c1C(=O)Nc1cccc(C(=O)O)c1)CCCC2 | ? | ? | 19µM* | 14% | ? | ?
O=C(O)CC(CC(=O)Nc1ccc(-n2ccc(C(F)(F)F)n2)cc1)c1ccccc1 (centres undefined) | 2% | 3% | 3% | . | -3% | -2%
N#Cc1ccccc1NC(=O)CSc1nnc(-c2ccccc2)n1-c1ccccc1 | 4% | -29% | 1% | -20% | 2% | ?
CC(=O)N1N=C(c2ccc(C)cc2)OC1c1ccc(C)cc1 (centres undefined) | ? | 18µM* | 17µM* | 26% | ? | ?
COC(=O)c1cc2c(C)c(C)c3ccccn3c-2c1C(=O)OC | -4% | -3% | ? | 0% | 6% | ?
COc1ccc2nc(SCC(=O)c3ccco3)[nH]c2c1 | 2.2µM* | ? | 5.4µM* | ? | 1.8µM* | ?
O=C(Nc1cccc(C(=O)O)c1)Nc1ccccc1Cl | 0.5µM* | -10% | 0.21µM* | 13µM* | 0.1µM* | ?
CCC1(C)Cc2c(sc(NC(=S)NC(=O)c3ccccc3)c2C#N)CO1 (centres undefined) | 18% | 5% | 6µM* | 2% | 28% | ?
COc1c(C(=O)NNC(=O)c2ccccc2)csc1Br | ? | ? | 11µM* | . | 2.8µM* | ?
COc1ccccc1C(=O)NC(=O)COC(=O)CCNS(=O)(=O)c1ccccc1 | 0% | -1% | 2% | . | -7% | 3%
COc1ccc(-c2nn(-c3ccccc3)cc2/C=N/Nc2cccc(C(=O)O)c2)cc1 | ? | ? | 11µM* | 25% | ? | ?
Cc1nc(-c2ccccc2)sc1C(=O)CSc1ccc(Cl)cc1 | 1% | 1% | -12% | 3% | 4% | 7%
Cc1ccc(C(=O)Nc2cccc(C(=O)O)c2)cc1S(=O)(=O)N1CCOCC1 | 1.3µM* | 12% | 1.1µM* | 13µM* | 2.2µM* | ?
Cc1nc(CSc2ccc(Br)cc2)cs1 | -1% | 12% | 17µM* | . | 4% | ?
CC(=O)Nc1cccc(C(=O)/C=C/c2ccc(Br)cc2)c1 | -2% | -20% | ? | 16% | -5% | ?
CC1(C)Cc2nc3sc4c(NCCO)ncnc4c3cc2CS1 | 21% | 1% | 19µM* | . | ? | -1%
COCCNc1oc(-c2ccccc2Cl)nc1C#N | 17% | 2% | 19µM* | 0% | 9% | ?
COc1cc(NC(=O)CSc2nc(-c3ccc(C(C)C)cc3)no2)cc(OC)c1 | . | . | 2.7µM* | . | . | .
CC(C)(C)c1cc2nc(N)nc(N)n2n1 | 0% | 1% | -18% | . | -8% | 22%
SMILES | NPC1 promoter act | ELG1 genotoxic | FLuc counter | SMN2 splice up | Rab9 prom act | ELG1 DNA repair
CC(=O)Nc1ccc(S(=O)(=O)Oc2ccccc2N2CCCCC2)cc1 | -4% | -5% | -1% | . | 0% | 8.2µM*
O=C1[C@H]2[C@@H](c3ccc(F)cc3)N3C(=O)N(c4ccc(Br)cc4)C(=O)[C@@]3(Cc3ccc(Cl)cc3)[C@H]2C(=O)N1C1CCCCC1 | -5% | -6% | -1% | . | -3% | ?
O=C(Nc1ccc(Cc2ccncc2)cc1)C1CCC(N2C(=O)C3C4C=CC(C4)C3C2=O)CC1 (centres undefined) | 0% | -13% | 1% | -46% | -9% | 6.5µM*
COc1ccc(Br)c(C(=O)Nc2cc3c(cc2N2CCCC2)n(C)c(=O)c(=O)n3C)c1 | . | . | 6% | . | . | .
O=C(O)c1cccc(-c2nnn(Cc3ccccc3)n2)c1 | 1.4µM* | 13% | 11µM* | 2.5µM* | 0.71µM* | ?
O=C(CCc1ccccc1)Nc1cc2c(cc1Cl)OCCO2 | 3.5µM* | ? | 11µM* | 13µM* | 3.2µM* | ?
Cc1cccc2nc(COc3ccc(Cl)c4cccnc34)cn12 | 21% | ? | 12µM* | ? | ? | ?
Cc1cccc(N2CCN(C(=O)C3CCN(S(=O)(=O)c4cccc5cccnc45)CC3)CC2C)c1 (centres undefined) | -2% | -11% | 2% | -9% | 3% | 18µM*
COc1cccc(CNC(=O)c2cc3c(=O)oc4ccc(C)cc4c3s2)c1 | . | . | 1% | 4% | . | .
Cc1ccc(CNC(=O)C2CCCN(S(=O)(=O)c3c(C)noc3/C=C/N(C)C)C2)cc1 (centres undefined) | -4% | -5% | -2% | . | -3% | -15%
CC1=C(C(=O)Nc2cccnc2)C(c2ccc(Cl)cc2)n2nc(-c3ccccc3)nc2N1 (centres undefined) | . | . | -3% | -7% | . | .
CN(C)c1ccc(CNC(=O)C2(C)C=CCN2C(=O)c2ccccc2)cc1 (centres undefined) | . | . | . | 16µM* | . | .
O=[N+]([O-])c1ccc(Cl)c(S(=O)(=O)Nc2ccc(-c3ccc(N4CCOCC4)nn3)cc2)c1 | 7% | 6% | 15µM* | . | -2% | ?
COc1ccc(N(CC(=O)Nc2ccc3c(c2)OCO3)S(=O)(=O)c2ccccc2)c(OC)c1 | 6% | -14% | -5% | -6% | -3% | 15µM*
CCOC(=O)c1cnc2nc(NCc3ccc(OCc4ccccc4)cc3)[nH]n2c1=O | 2% | -3% | 11µM* | 19% | 2% | 6%
CCOC(=O)c1ccc2ncc(-c3ccccc3)nc2c1 | 3.2µM* | 10µM* | 5.4µM* | 179% | 3.5µM* | ?
O=C(CSc1nnc(-c2ccccc2)o1)N1CCCc2ccccc21 | . | . | -14% | 3% | . | .
CCOc1ccc2nc(N3CCCC(C(=O)NCCc4ccc(C)cc4)C3)sc2c1 (centres undefined) | . | . | -18% | 13% | . | .
O=C(NCc1ccco1)c1ccc(C(F)(F)F)cc1 | -2% | 6% | -1% | -6% | 1% | 13%
OC1CCN(Cc2ccc(OCc3ccccc3)cc2)CC1 | 2µM* | ? | 11µM* | . | ? | ?
CC(NC(=O)CN(C)S(=O)(=O)c1ccc(Br)s1)c1ccccc1 (centres undefined) | 2% | -7% | -2% | . | -6% | 4%
Cc1ccc(N=c2ssnc2Cl)cc1 | 1% | -7% | 21µM* | -11% | 7% | ?
